The campaign covered roughly 69,000 compounds. About 8,600 (12%) showed an effect of 50% or more. This excerpt belongs to a sample that is enriched for strong results.
system: Plasmodium berghei; experiment: Screen against P. berghei liver stage (PbLuc), transformed with Luciferase, at 10uM; format: functional, HepG2; conditions: tested at 10 uM

Compound	INHIBITION [%]
CCC[C@H]1CN(S(=O)(=O)c2c(C)noc2C)C[C@@H]1N	-28.9
CCCC1CCCN(Cc2csc(-c3cnn(C)c3)n2)CC1 (stereo not given)	55.9
Cc1cc(C)cc(N2CCN(Cc3cccc(CCN)c3)CC2=O)c1	2.18
Cc1c(COC(C)C)cccc1NC(=O)N1CCCC(CO)C1 (stereo not given)	49.1
Cc1noc(CCCC(=O)NC(C)c2ccccn2)n1 (stereo not given)	13.9
O=S(=O)(Cc1c(F)cccc1F)NCCOc1cccnc1	42.4
Cc1cc(CN(CC(N)=O)CC(C)C)on1	43.2
Cc1cc(C)n(CC2CCCN2C(=O)c2cccnc2N(C)C)n1 (stereo not given)	21
Cc1noc(CS(=O)(=O)C/C=C/c2ccccc2)n1	60.2
Cc1nn(CCC(=O)N2CCN(Cc3cnn(C)c3C)CC2)c(C)c1Br	43.4
Cc1ccc2c(c1)C(=O)NCC1(CCN(Cc3ccccc3)CC1)O2	-6.92
CC(C)c1nc(C(=O)N2CCOCC2CC(=O)c2ccco2)c[nH]1 (stereo not given)	9.48
CC(C)=CCN1C[C@@H]2CC[C@H]1CN(C(=O)c1ccc3c(c1)OCO3)C2	33
CCn1cc(CN2CCC(c3[nH]ncc3S(C)(=O)=O)C2)cn1 (stereo not given)	41.2
O=C1C[C@H]2[C@@H](CCN2C(=O)Cc2cccs2)N1CC1CC1	-38.1
CCN(Cc1ccccc1O)CC1(C)Cc2c(N)nc(N)nc2O1 (stereo not given)	16.7
O=C(C1CCOC1)N1CCC(OCc2ccccc2)CC1 (stereo not given)	33.9
CC(=O)N1CCN(C(=O)c2ccc3ccn(C)c3c2)CC1	63.3
O=C(NC1CC1)C1CCc2nnc(C3CC3)n21 (stereo not given)	53.2
Cc1nc(C)n(CC2CCCN(CC3CCCCC3)C2)n1 (stereo not given)	15.6
O=C1CCC2(CCC(NC3CCOCC3)CC2)N1Cc1ccccc1 (stereo not given)	-47.9
CC(C)c1nnc(NC(=O)N(C)Cc2ccc(C(N)=O)cc2)s1	22.5
O=S(=O)(c1cccnc1)N1C[C@H]2CC[C@@H](C1)N(Cc1ccccc1)C2	18.6
Cn1ncc2c1NC(=O)CC2c1ccccc1Cl (stereo not given)	54.5
COc1ccc2c(OCC(=O)NC(C)(C)C)ccnc2c1	29.6
Cn1nc2c(cc1=O)CN(CC(=O)Nc1nccs1)CC2	13.3
CCc1noc(C(C)N2CCN(S(=O)(=O)N3CCCC3)CC2)n1 (stereo not given)	-11.4
O=C1NCCN1C1CCN(Cc2nc(-c3ccsc3)no2)CC1	85.4
Cc1csc(C2CCCN(C(=O)c3c(C)nn4cccnc34)C2)n1 (stereo not given)	-2.53
COc1cccc(CN(C)Cc2ccccc2C#N)c1OC	4.48

From ChEMBL document CHEMBL4513216, “Probing the Open Global Health Chemical Diversity Library for Multistage-Active Starting Points for Next-Generation Antimalarials” (ACS Infect Dis, 2020)
